In PubChem BioAssay AID1626 (SRMLSC, 2009):
Among all 220,000 compounds or so, about 2,000 (0.91%) were called active. Another 2% or so got no clear call; they are omitted. Not all results are given here. Entries with a potency or affinity are not part of this list. Unmarked numbers belong to inactive results. Cut-off read from the data, not from the text of the source: inconclusive = inhibition above about 80% without an active follow-up result; inactive = below that; test concentration not stated here.

assay: M. tuberculosis H37Rv growth inhibitors, H37Rv strain (AID 1626); conditions: active compounds read high, concentration not given here;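 note: bacteria incubated seven days before Alamar blue readout; 0% = bacteria only wells and 100% = bacteria with antibiotic wells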

In order of rising inhibition:
1. CNC(=O)Nc1cccc2cccnc12  -8.8%
2. C/C(=N/NC(=O)CN1CCN(Cc2ccccc2Cl)CC1)c1ccco1  -5.99%
3. CNC(=O)COC(=O)/C=C/c1ccco1  -4.68%
4. O=C(CCl)NCc1c(Cl)cccc1-n1cccc1  -3.53%
5. Cc1ccccc1NC(=O)Cc1nnc(SCc2ccc(Cl)c(Cl)c2)n1C  -3.35%
6. Cc1ccc(S(=O)(=O)Nc2cccc3cccnc23)cc1  -2.94%
7. COC(=O)C1CC(=O)N(Cc2ccccc2)C1 (stereo unspecified)  -1.62%
8. Cc1ccc(-c2c[n+](CC(=O)Nc3c(C)cccc3C)c3n2CCC3)cc1  -1.5%
9. O=C(COC(=O)c1cccc(Cl)c1Cl)NCCN1C(=O)CSC1=O  -1.16%
10. O=C(Cc1sc(-c2ccccc2Cl)nc1-c1ccccc1)Nc1ccc(F)cc1  -0.94%
11. Cc1ccc(NC(=O)C[n+]2cc(-c3ccc(C)cc3)n3c2CCC3)cc1  0.55%
12. CCCn1c(SCC(=O)Nc2ccccc2C(=O)OC)nc2c1c(=O)n(C)c(=O)n2C  0.72%
13. COc1cc(C2NCCc3c2[nH]c2ccccc32)ccc1OC(C)C (stereo unspecified)  1.05%
14. CC(C)(CO)NCc1ccc(Br)cc1  1.99%
15. CCOC(=O)c1c(NC(=O)C(=O)N/N=C/c2ccc(OCC)cc2)sc2c1CCCCC2  2.16%
16. COC(=O)c1ccc(/C=C(\C#N)c2nc3ccccc3s2)cc1  3.69%
17. O=S(=O)(c1cc(Cl)ccc1Br)N1CCCCC1  3.97%
18. CC(C)CCN1C(=O)c2ccc(C(=O)NCc3ccco3)cc2C1=O  4.17%
19. CCOC(=O)N1CCC(Nc2nc3ccccc3n3cnnc23)CC1  4.5%
20. COc1ccc(C2NCCc3c2[nH]c2ccccc32)cc1CN1CCc2cc(OC)c(OC)cc2C1C (stereo unspecified)  4.52%
21. COc1cccc(C(=O)NNC(=S)NC2CCCCC2)c1  4.93%
22. COCCOC(=O)c1c(NC(=O)CN2c3ccccc3CC2C)sc(C(N)=O)c1C (stereo unspecified)  6.79%
23. Cc1ccc(N(CC(=O)NCCSc2nc3ccccc3s2)S(=O)(=O)c2ccccc2)c(C)c1  9.8%
24. COc1ccc(C2C(C(=O)OCC(=O)NC(C)(C)C)CCC(=O)N2c2ccc(C)cc2)cc1OC (stereo unspecified)  70.3%
25. Cc1ccc(-c2csc(NC(=O)C[n+]3cc(-c4ccccc4)n4c3CCC4)n2)cc1  75.7%
26. O=C(C[n+]1cc(-c2ccccc2)n2c1CCC2)Nc1nc(-c2ccccc2)cs1  77.8%
